Laboratory results from PubChem BioAssay (NCATS).
Results filed as inconclusive are left out. A number with no mark means an inactive call. The call rests on the fitted dose curve; in most records, active means well fitted cell-killing curve with a large enough effect; inconclusive means small, poorly fitted or top-dose-only effect, or effect the other way; inactive means flat fitted curve, though single readings scatter.

These compounds were tested on CAOV3 (assay: Primary qHTS to identify gynecologic anti-cancer compounds using libraries of approved drugs and bioactive compounds (AID 1345084; further: nearly all actives have a fitted effect of over 55% in size)). Conditions: Gynecologic cancer cell panel viability, ATPlite luminescence, 48 h; series mostly up to 57.5 µM; activity change, negative = cytotoxicity: at the top concentration.
Excerpt: National Center for Advancing Translational Sciences [NCATS] Assay Overview: Chemotherapeutic drug responses vary from cancer to cancer and from patient to patient. These variations could be caused by a number of factors including patient genomic background, tumor mutations, tumor heterogeneity, and aspects of drug treatment. Chemotherapeutic drug resistance is also a common issue and can lead to ineffective treatment and patient death. Here we have profiled the cell killing effects of thousands of compounds to characterize the responses in three gynecological cancers, identify cancer-selective compounds, and understand the diversity of responses to these compounds from pan-cancer suppressors to single cell line selective compounds. In this assay, we screened a 7,914 compound drug library that included approved drug and bioactive compounds in six ovarian, three cervical, and […] placental cancer cell lines using the ATPlite assay for cell viability. […] The cervical cancer cell lines included HeLa, Ca Ski, and C-33 A. The placental cancer cell lines included JEG-3. HEK 293T cells were used as the control cell line to determine the selectivity index. ATPlite is a luminescence based assay reliant on the conversion of a luciferase substrate to light in the presence of ATP. As a cytotoxic compound will suppress growth and decrease the number of cells, the concentration of ATP will decrease, and less light signal will be detected in the well.
Assay Protocol Summary: 1,000 cells in 4 uL of media were dispensed into white, solid bottom 1536-well plates using a Multidrop Combi (Thermo Scientific). The Assay plates were incubated for 16 hours at 37 C with 5% CO2 in assay plates, followed by the addition of 23 nL of DMSO or drug dissolved in DMSO. Each compound was assayed in five concentrations (0.092, 0.46, 2.3, 11.5, and 57.5 uM), using the automated Wako 1536 Pin Tool workstation and incubated at 37 C with 5% CO2 48 hours. 4 uL of ATPlite, the ATP monitoring reagent, was then added to the each well of the assay plates using the Multidrop Combi reagent dispenser followed by incubation for 15 minutes at room temperature. The resulting luminescence was measured using the ViewLux plate reader.
On the % scale 0 is the no-effect control and ±100 the full control effect.

SMILES	activity change, negative = cytotoxicity [%]
COC(=O)c1cccnc1	4.67
Cc1ccsc1/C=C/C1=NCCCN1C	13.2
CCc1nnc(NS(=O)(=O)c2ccc(N)cc2)s1	0
NC(=O)CCCCC1CCSS1 (stereo not given)	-6.43
CC(=O)SC[C@@H](Cc1ccccc1)C(=O)NCC(=O)OCc1ccccc1	-1.28
CN/C(=C\[N+](=O)[O-])NCCSCc1csc(CN(C)C)n1	7.56
CCCCCCCC(=O)OCC(COC(=O)CCCCCCC)OC(=O)CCCCCCC	1.69
CC1CC(OC(=O)c2ccccc2O)CC(C)(C)C1 (stereo not given)	21.4
Nc1c2c(nc3c1CCC3)CCCC2	6.76
CC(=O)Nc1cccc(O)c1	2.59
Cc1c(NC(C)C)c(=O)n(-c2ccccc2)n1C	13.3
C=CCOc1ccccc1OCC(O)CNC(C)C (stereo not given)	-0.149
CC1CCc2cc(F)cc3c(=O)c(C(=O)O)cn1c23 (stereo not given)	33.1
O=C1c2ccccc2C(=O)C1c1ccc(Br)cc1	-3.48
CCCNC(C)(C)COC(=O)c1ccccc1	-10.2
CNCc1ccccc1	1.89
CC(C)CCCC(C)CCCC(C)CCCCC(C)CCCC(C)CCCC(C)C (stereo not given)	-3.14
COC(=O)c1ccc(O)cc1	24.8
CC(=O)N(CC(O)CO)c1c(I)c(C(=O)NCC(O)CO)c(I)c(C(=O)NCC(O)CO)c1I (stereo not given)	-2.87
C[N+](C)(C)CC[N+]1(C)Cc2c(Cl)c(Cl)c(Cl)c(Cl)c2C1	-4.31

SMILES	activity change, negative = cytotoxicity [%]
Cn1c([N+](=O)[O-])cnc1COC(N)=O	-5.5
Cc1c(N(C)C)c(=O)n(-c2ccccc2)n1C	-8.15
CC(C)=CCC[C@@](C)(O)[C@H]1CC=C(C)CC1	17.8
Nc1ncnc2c1ncn2[C@@H]1O[C@H](COP(=O)(O)O)[C@@H](O)[C@H]1O	-2.91
NS(=O)(=O)c1ccc(C(=O)O)cc1	4.77
O=S1(=O)OC(c2ccc(O)cc2)(c2ccc(O)cc2)c2ccccc21	-21
COc1ccc(O)cc1	2.19
CC(C)CCOC(=O)c1ccc(N(C)C)cc1	-2.6
CCOc1ccccc1O[C@H](c1ccccc1)[C@H]1CNCCO1	21.9
COc1cc(C(=O)NCCCCCC(=O)O)cc(OC)c1OC	2.47
Cc1c(NC(=O)c2cccnc2)c(=O)n(-c2ccccc2)n1C	24.5
C[C@@H]1CCC[C@H](C)N1	6.75
Cc1cccc(C)c1NC(=O)CC12CCCN1CCC2	-1.87
COc1ccc2cc(CCC(C)=O)ccc2c1	-1.83
CC[C@H](C)[C@H](N)C(=O)O	16.7
Cc1ccsc1C(=CCCN1CCC[C@@H](C(=O)O)C1)c1sccc1C	9.1
C/C=C1\[C@H]2C=C(C)C[C@]1(N)c1ccc(=O)[nH]c1C2	15.8
CC(=O)N[C@H]1[C@H]([C@H](O)[C@H](O)CO)OC(C(=O)O)=C[C@@H]1N=C(N)N	15.9
CC(C)NC[C@@H](O)COc1ccc(CC(N)=O)cc1	27.5
C[N+](C)(C)CC(O)CC(=O)[O-] (stereo not given)	-5.97
